Bioassay records: PubChem BioAssay, National Center for Advancing Translational Sciences (NCATS)
An excerpt weighted towards active compounds, which were near 19% of everything screened.
Shiga toxin inh: A qHTS for Small Molecule Inhibitors of Shiga Toxin | Vero cells, Shiga toxin protein synthesis inhibition reporter | inhibition, % at 38.7 µM | hit rate 9.2% among 290,000; in the data active means inhibition mostly above about 28%, no sharp cut-off; inactive means mostly below about 43%
Cycloheximide cs: Cycloheximide Counterscreen for Small Molecule Inhibitors of Shiga Toxin | max response, % | hit rate 12% among 300,000 | cell reporter, cycloheximide protein synthesis inhibition counterscreen | AID 2314, 2010; in the data active means max response mostly above about 13%, no sharp cut-off; inactive means mostly below about 14%; further: read at 38.3 µM for the half of the compounds with a filed dose
AMA1 RON2 block: qHTS for Inhibitors of AMA1-RON; Towards Development of Antimalarial Drug Lead: Primary Screen; hit rate 0.2% among 360,000; Potency, µM (doses to about 58.2 µM), actives largely listed as inhibitors; AlphaScreen AMA1-biotinylated RON2 peptide binding; further: nearly all actives have a fitted effect of over 45% in size
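AMA1 (3D7) with his tag at 25 nM final met compounds first, then biotinylated RON2 peptide at 25 nM; detection used donor plus acceptor beads, 10 µg/mL apiece, read by AlphaScreen after 30 min at room temperature.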
SARS PLP yeast: qHTS of Yeast-based Assay for SARS-CoV PLP; S. cerevisiae expressing SARS-CoV PLpro, growth rescue; Potency, µM (top dose mostly 32.9 µM), most hits filed as activators; hit rate 0.19% among 330,000; AID 485353, 2010; calls by dose curve; further: nearly all actives have a fitted effect of over 55% in size
Pf growth 96h: Primary qHTS for delayed death inhibitors of the malarial parasite plastid, 96 hour incubation | hit rate 6.9% among 320,000 | Potency, µM (series often up to 28.7 µM), hits mostly inhibitors | P. falciparum luciferase reporter growth, 96 h
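Erythrocytes infected with luciferase-expressing P. falciparum were dispensed at 2% hematocrit and 0.05% parasitemia (final), then incubated with compounds 96 hours at 37 C in 5% CO2. Luminescence after detection reagent addition reported growth.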
Pf growth 48h: Primary qHTS for delayed death inhibitors of the malarial parasite plastid, 48 hour incubation | P. falciparum luciferase growth in erythrocytes, 48 h | Potency, µM (series often up to 28.7 µM), hits mostly inhibitors | hit rate 5.9% among 310,000 | AID 504832, 2011
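First compound was added to culture medium, then infected red cells at 0.1% parasitemia and 2% hematocrit (final). After incubation at 37 C under 5% CO2, luciferase detection reagent was dispensed and light output recorded.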
Each line names hits and unclear results; the compound was inactive in the other large screens. Unless noted, the call rests on the fitted dose curve; in most records, active means well fitted curve in the direction sought with a large enough effect; inconclusive means small, poorly fitted or top-dose-only effect, or another doubt; inactive means no such curve, though single readings can be large; an effect the other way counts as inactive or inconclusive.

COc1ccccc1C(=O)NC1CCSc2ccccc21 (stereo not given)	Pf growth 96h inconclusive
CCOC(=O)C1CCN(S(=O)(=O)c2ccc(C(C)(C)C)cc2)CC1	Pf growth 96h inconclusive
CC(=O)Nc1ccccc1OCC(=O)c1ccc2c(c1)OCO2	Shiga toxin inh 79.1, Cycloheximide cs 42.7
CCC(C(=O)Nc1cccc(C(=O)O)c1C)c1ccccc1 (stereo not given)	none
Cc1ccccc1NC(=S)NC(=O)/C=C/c1ccco1	none
CCN(CC)CCCCCCCCOC(=O)c1cc(OC)c(OC)c(OC)c1	Pf growth 96h 10µM, Pf growth 48h 9.3µM (no result: Shiga toxin inh, Cycloheximide cs, SARS PLP yeast)
COc1ccc(CNC(=O)c2cccc3c(-c4cccc(C(N)=O)c4)coc23)cc1OC	none (no result: Shiga toxin inh, Cycloheximide cs, SARS PLP yeast, Pf growth 96h, Pf growth 48h)
C/C(=N\NC(=O)c1cc(Br)ccc1O)c1ccccn1	Shiga toxin inh 41, Cycloheximide cs 28, Pf growth 96h inconclusive, Pf growth 48h inconclusive
CCN(CC)CCNc1ncnc2c1[nH]c1ccc(OC)cc12	none (no result: AMA1 RON2 block)
CCOC(=O)/C(N=Nc1ccc2c(c1)OCO2)=C(\C)O	Shiga toxin inh 91.7, Cycloheximide cs 50.8
Cc1ccc(-c2noc(/C=C/c3ccccc3)n2)cc1	Cycloheximide cs 19
C=CCS(=O)(=O)c1nc2ccccc2s1	Cycloheximide cs 44, Pf growth 96h inconclusive, Pf growth 48h inconclusive
O=C(NCC1CCCO1)c1cc(-c2ccc(Cl)cc2Cl)on1 (stereo not given)	Shiga toxin inh 75, Cycloheximide cs 52
N#CC(c1ccc(Cl)cc1)c1ccc(Cl)nn1 (stereo not given)	Pf growth 96h inconclusive (no result: Pf growth 48h)
O=C(Cc1ccc(S(=O)(=O)N2CCOCC2)s1)Nc1cc(C(F)(F)F)cc(C(F)(F)F)c1	Pf growth 96h inconclusive, Pf growth 48h inconclusive (no result: Shiga toxin inh, Cycloheximide cs)
CCOc1ccc(C(C)NC(=O)c2ccc3c(c2)NC(=O)C(C)S3)cc1OCC (stereo not given)	Pf growth 96h 1.9µM, Pf growth 48h 2.3µM (no result: Shiga toxin inh, Cycloheximide cs)
Cc1ccc(NC(=O)N(CCCN2CCOCC2)Cc2cc3cc4c(cc3[nH]c2=O)OCO4)cc1	AMA1 RON2 block inconclusive, Pf growth 96h 13µM, Pf growth 48h 0.93µM
COc1ccc(C2(O)CC3CCC(C2)N3c2cc(C)nc(-c3ccccc3)n2)cc1 (stereo not given)	Pf growth 48h 12µM (no result: Pf growth 96h)
O=C(Nc1ccc(C(F)(F)F)cc1)c1ccc(NC(=O)C2CCCO2)cc1 (stereo not given)	Pf growth 96h inconclusive
c1ccc(-c2ccc(CN3C[C@@H]4C(c5ccccc5)C5(c6cccnc6)CC4(C5)[C@H]3c3ccccc3)cc2)cc1 (stereo not given in full)	Pf growth 96h 4.1µM, Pf growth 48h 2.9µM
CC(CN1CCCCC1)OC(=O)c1ccccc1F (stereo not given)	Pf growth 96h inconclusive
CCCNC(=O)C1(C)CCCN(Cc2ccc(-c3ccccc3)cc2)C1 (stereo not given)	none (no result: Shiga toxin inh, Cycloheximide cs, SARS PLP yeast, Pf growth 96h, Pf growth 48h)
CCC(=O)O[C@@H]1[C@H](C)O[C@H](O[C@H]2[C@@H](N(C)C)[C@H](O)[C@@H](O[C@@H]3[C@@H](CC=O)C[C@@H](C)[C@@H](O)/C=C\C=C/C[C@@H](C)OC(=O)C[C@@H](OC(=O)CC)[C@H]3OC)O[C@H]2C)C[C@]1(C)O	Pf growth 96h 1.3µM, Pf growth 48h inconclusive (no result: Shiga toxin inh, Cycloheximide cs, AMA1 RON2 block, SARS PLP yeast)
CCCCC1Cc2[nH]c(=S)[nH]c(=O)c2C(c2ccc(F)cc2)O1 (stereo not given)	none (no result: Shiga toxin inh, Cycloheximide cs, SARS PLP yeast, Pf growth 96h, Pf growth 48h)
CC(C)(C)C(=O)NC(=S)Nc1sc2c(c1C(N)=O)CCC2	Cycloheximide cs 22, Pf growth 96h inconclusive
O=C(NCC1COc2ccccc2O1)c1ccc(Cl)c(S(=O)(=O)N2CCCC2)c1 (stereo not given)	Pf growth 96h 9.28µM, Pf growth 48h 9.28µM (no result: Shiga toxin inh, Cycloheximide cs)
COc1ccc(N=CC=C2OC(C)(C)C(C)(C)O2)cc1OC	none
CCOc1ccc(NC(=O)Cc2ccccc2)c([N+](=O)[O-])c1	SARS PLP yeast inconclusive, Pf growth 96h inconclusive
Cc1ccc(SCc2cn3c(C)csc3n2)cc1	Shiga toxin inh 74, Cycloheximide cs 44, Pf growth 96h inconclusive
Cc1ccc2nc(-c3cccnc3)cc(C(=O)N3CCN(c4ccc([N+](=O)[O-])cc4)CC3)c2c1	Pf growth 48h 10µM
COCCNc1oc(/C=C/c2cccc(OC)c2)nc1S(=O)(=O)c1ccccc1	none (no result: Shiga toxin inh, Cycloheximide cs, SARS PLP yeast, Pf growth 96h, Pf growth 48h)
Cc1cccc(N2CCN(C(=O)CCc3nc4ccccc4c(=O)[nH]3)CC2)c1C	none (no result: Shiga toxin inh, Cycloheximide cs, Pf growth 96h, Pf growth 48h)
Nc1ccc2c(c1)N1CCN=C1S2	AMA1 RON2 block inconclusive
CC1CCN(C(=O)c2cccc(NC(=O)c3cccs3)c2)CC1	none
CCCOc1ccc(C(=O)O/N=C(\CC)c2ccc(C)cc2)cc1	none
Cc1ccc(Cl)cc1N1C(=O)CC(Sc2ncccn2)C1=O (stereo not given)	none
CC(C)C[C@H]1CN([C@@H](Cc2ccccc2)CN2CCC[C@H]2CN2C(=O)C(=O)NC[C@@H]2Cc2ccc(O)cc2)C(=O)C(=O)N1CC1CCCCC1	none (no result: Shiga toxin inh, Cycloheximide cs, SARS PLP yeast, Pf growth 96h, Pf growth 48h)
CC(=O)c1cccc(NC(=O)c2ccccc2N(C)S(=O)(=O)c2ccc(C)cc2)c1	Pf growth 96h 13µM, Pf growth 48h inconclusive
CCOC(=O)c1c(C)[nH]c(C)c1C(=O)COC(=O)/C=C/c1cccc(C(F)(F)F)c1	Pf growth 96h inconclusive, Pf growth 48h 14.7µM
O=C(N/N=C(\c1ccccc1)c1ccccn1)c1ccccc1Cl	Pf growth 96h 2.6µM, Pf growth 48h 2.3µM
O=C(c1ccc([N+](=O)[O-])cc1)N1CCOCC1	none (no result: Shiga toxin inh, Cycloheximide cs, SARS PLP yeast, Pf growth 96h, Pf growth 48h)
CCc1ccc(OC(C)C(=O)N(Cc2ccco2)C2CCS(=O)(=O)C2)cc1 (stereo not given)	none
Cc1cccc(Nc2nn3c(=O)c4ccccc4nc3s2)c1	Shiga toxin inh 55
COc1ccc(-c2nc3cc(C)c(Br)c(C)n3c2Cc2ccsc2)cc1OC	none (no result: Shiga toxin inh, Cycloheximide cs, SARS PLP yeast, Pf growth 96h, Pf growth 48h)
CN1CCC(N(C)C(=O)c2cc(=O)c3ccccc3o2)CC1	none
CCc1ccc(OCCNc2cc(N3CCNC(C)C3)ccc2[N+](=O)[O-])cc1 (stereo not given)	Pf growth 96h inconclusive, Pf growth 48h 4.7µM (no result: Shiga toxin inh, Cycloheximide cs)
Cc1cccc(N(C(=O)Cn2nnc(-c3ccccc3F)n2)C(C(=O)NC(C)(C)C)c2ccncc2)c1 (stereo not given)	none
Cc1cc(C)cc(N(CC(=O)NCc2ccccc2)C(=O)CCC(=O)Nc2ccccn2)c1	Pf growth 48h 2.08µM
Cc1ccc(-c2nc3cc(C)c(Br)c(C)n3c2CC(C)(C)C)cc1	none (no result: Shiga toxin inh, Cycloheximide cs, SARS PLP yeast, Pf growth 96h, Pf growth 48h)
CCOC(=O)N1CCN(Cc2ccccn2)CC1	none (no result: SARS PLP yeast)
c1ccc(-c2nc(N3CCOCC3)s[n+]2-c2ccccc2)cc1	Shiga toxin inh 40, Cycloheximide cs 57
CCNc1nc(NCC)nc(N(C#N)CCOc2ccccc2)n1	Pf growth 96h 5.2µM, Pf growth 48h inconclusive
Cc1ccc2c(CC(=O)Nc3cccc(S(=O)(=O)N4CCOCC4)c3)coc2c1	Pf growth 96h inconclusive, Pf growth 48h inconclusive
O=C(Nc1nc2ccccc2n1CCOc1ccc(Cl)cc1)c1ccco1	Cycloheximide cs 20, Pf growth 96h inconclusive (no result: Pf growth 48h)
O=C(c1cc(-c2ccc(Br)cc2)on1)N1CCCC1	Shiga toxin inh 118, Cycloheximide cs 33
Cc1ccc(-n2ncc3c2CCCC3NC(=O)c2ccccc2N2CCOCC2)cc1C (stereo not given)	Pf growth 48h inconclusive
c1ccc(-c2cn3nc(-c4ccccc4)cnc3n2)cc1	Shiga toxin inh active, Cycloheximide cs 49
C/C(=N\n1nnnc1Nc1ccccc1)c1ccc(N)cc1	Cycloheximide cs 26.2 (no result: AMA1 RON2 block)
